# Source: PubChem BioAssay
# “And” between values parts separate entries of the source, which are not always exact repeats. Equal entries are not always repeated. Records with an inconclusive call do not appear. The source made the active and inactive calls.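 The calls were made as follows, unless noted: active = normalized viability below 100% at a tested concentration; inactive = the rest.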
# Assays:
# [1] = viability loss in pontine glioma line – cell-based, SU-DIPG-XVII, MIPE5.0, CellTiter-Glo, qHTS, dose response (AID 1347060; cut-off not given, nearly all actives have AC50 up to about 26 µM;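 also: cells exposed to compound for 48 hours before viability readout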); settings: CellTiter-Glo ATP luminescence
# [2] = viability loss in pontine glioma line – cell-based, SU-DIPG-XIII, MIPE4.0, CellTiter-Glo, qHTS, dose response (AID 1347061; cut-off not given, nearly all actives have AC50 up to about 37 µM;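 also: cells exposed to compound for 48 hours before readout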); settings: CellTiter-Glo ATP luminescence
# [3] = viability loss in pontine glioma line – cell-based, JHH-DIPG-1, MIPE4.0, CellTiter-Glo, qHTS, dose response (AID 1347062; cut-off not given, nearly all actives have AC50 up to about 27 µM); settings: JHH-DIPG-1 viability, CellTiter-Glo ATP luminescence
# [4] = viability loss in pontine glioma line – cell-based, SU-DIPG-XIII, MIPE5.0, CellTiter-Glo, qHTS, dose response (AID 1347064; cut-off not given, nearly all actives have AC50 up to about 23 µM); settings: CellTiter-Glo ATP luminescence
# [5] = growth inhibition of DIPG cells – cell-based, MIPE4.0 library, CellTiter-Glo luminescence, qHTS (AID 1347066; cut-off not given, nearly all actives have AC50 up to about 30 µM;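 also: cells exposed to compound for 48 hours before readout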); settings: SU-DIPG-VI viability, CellTiter-Glo ATP luminescence
# [6] = JHH-DIPG-1 glioma cell viability, MIPE5.0 library, CellTiter-Glo luminescence, qHTS (AID 1347067; cut-off not given, nearly all actives have AC50 up to about 26 µM;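 also: cells exposed to compound for 48 hours before readout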); settings: JHH-DIPG-1 glioma viability, CellTiter-Glo ATP luminescence
# [7] = growth inhibition of DIPG cells – cell-based, MIPE5.0 library, qHTS (AID 1347068; cut-off not given, nearly all actives have IC50 up to about 30 µM); settings: SU-DIPG-XXV viability
# [8] = viability loss with induced miR-34 in A549 – imaging, A549 dox-inducible miR-34, nuclei and caspase counts, primary screen (AID 1347080;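 active = compounds whose cell count with miR-34 switched on is under 0.7 times the count with it off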); settings: A549 miR-34 inducible, Hoechst nuclei count, 48 h
# [9] = compounds altering HSF1 focus formation in cells – imaging, Selleck Cancer Library (AID 1347162; in the data active = plate-normalised HSF1 focus index below about 0.46); settings: human cells, HSF1 nuclear foci imaging, at 10 µM; SSMD: measured here: HSF1 foci SSMD mean; cell count: measured here: cell number; plate-normalised HSF1 focus index: stronger effect = lower value
# [10] = MELAS cybrid and Rieske KO viability enhancers – cell-based, MELAS cybrids, Rieske KO mouse fibroblasts, CellTiter-Glo, primary screen (AID 1508586;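 active = mean z-score across replicates of 1.96 or higher in either the MELAS or the Rieske mutant cell line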;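 also: z relative to plate mean and SD of compound and empty wells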); settings: low glucose
# [11] = drug combination growth inhibition, ovarian cancer – cell-based, oncology-focused library, rucaparib conditional, profiling panel (AID 1508598); settings: patient-derived ovarian cancer cells, CellTiter-Glo viability, 144 h, stronger effect = lower value
# [12] = growth inhibition, single agent or in combination, cell-based, chromothripsis tumors, cisplatin or BGB combos (AID 1671449; in the data active = inhibition above about 80%;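 also: cells exposed for 96 hours; 0% = vehicle DMSO and 100% = killing by high DMSO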); settings: LFS_MB_P medulloblastoma cells
# [13] = growth inhibition, single agent and combos, cell-based, chromothripsis tumors, cisplatin or BGB combos (AID 1671450; in the data active = inhibition above about 80%;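 also: cells exposed to compound for four days; 0% = vehicle DMSO and 100% = cell killing by high DMSO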); settings: HDN33 neuroblastoma cells, stronger effect = higher value
# [14] = growth inhibition, single agents and combos, ICB984, cell-based, cisplatin or BGB combos, synergistic combos for chromothripsis tumors (AID 1671451; call rule not given here;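 also: cells exposed for 96 hours before readout; 0% = vehicle DMSO and 100% = killing by high DMSO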); settings: ICB984 medulloblastoma cells, drug combinations, stronger effect = higher value
# [15] = growth inhibition, single agents and combos, HTB85, cell-based, BGB or cisplatin IC20 combos, synergistic combos for chromothripsis tumors (AID 1671453; in the data active = inhibition above about 80%;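 also: cells exposed for 96 hours before readout; 0% = vehicle DMSO and 100% = high DMSO killing control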); settings: HTB85 osteosarcoma cells, drug combinations, stronger effect = higher value
# [16] = growth inhibition, MDA-MB-436, cell-based, BGB or cisplatin combos, synergistic combos for chromothripsis tumors (AID 1671458; call rule not given here;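 also: cells exposed for 96 hours; 0% = vehicle DMSO and 100% = killing by high DMSO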); settings: MDA-MB-436 breast carcinoma growth inhibition, drug combinations, stronger effect = higher value
# [17] = BT084 cell growth, single and combined drugs, ICGC_MB145, cisplatin and BGB IC40 combos (AID 1671461; in the data active = inhibition above about 80%;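 also: cells exposed to drugs for 96 hours; 0% = vehicle DMSO and 100% = high DMSO full killing control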); settings: BT084 medulloblastoma cells, drug combinations, stronger effect = higher value
# [18] = RCMB18 cell growth, single agent and combined, cisplatin and BGB IC40 combos (AID 1671462; in the data active = inhibition above about 80%;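 also: cells exposed to compound for four days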); settings: RCMB18 medulloblastoma cells, stronger effect = higher value
structure (smiles),measurement,setting,value
O=C(c1cc(Cc2n[nH]c(=O)c3ccccc23)ccc1F)N1CCN(C(=O)C2CC2)CC1,AC50,[1],20.9 µM (active)
same,AC50,[2],18.7 µM (active)
same,outcome,[3],inactive
same,outcome,[4],inactive
same,outcome,[5],inactive
same,outcome,[6],inactive
same,outcome,[7],inactive
same,fold change,"[8]; stronger effect = lower value, cell number ratio, induced over uninduced",0.871 (inactive)
same,fold change,[8]; measured here: relative caspase fold change +Dox/-Dox,1.53
same,cell count,"[8]; measured here: total cells with miR-34 induction, stronger effect = lower value",4680
same,cell count,[8]; measured here: total cells without miR-34 induction,5380
same,SSMD,[9],2.16
same,cell count,[9],7320
same,plate-normalised HSF1 focus index,[9],1.13 (inactive)
same,z-score,"[10]; MELAS cybrid survival, CellTiter-Glo 48 h, stronger effect = higher value",-0.516 (inactive)
same,z-score,"[10]; Rieske KO mouse fibroblast survival, CellTiter-Glo 72 h",0.876
same,viability,"[11]; at 0.000305 µM, OCI-C5x cells, with rucaparib 10 µM, 100% = cells with rucaparib alone",125% (inactive)
same,viability,"[11]; at 0.000305 µM, OCI-C5x cells, without rucaparib",123% (inactive)
same,viability,"[11]; at 0.000305 µM, OCI-P5x cells, with rucaparib 20 µM, 100% = cells with rucaparib alone",96.5% (active)
same,viability,"[11]; at 0.000305 µM, OCI-P5x cells, without rucaparib",101% (inactive)
same,viability,"[11]; at 0.00122 µM, OCI-C5x cells, with rucaparib 10 µM, 100% = cells with rucaparib alone",132% (inactive)
same,viability,"[11]; at 0.00122 µM, OCI-C5x cells, without rucaparib",122% (inactive)
same,viability,"[11]; at 0.00122 µM, OCI-P5x cells, with rucaparib 20 µM, 100% = cells with rucaparib alone",104% (inactive)
same,viability,"[11]; at 0.00122 µM, OCI-P5x cells, without rucaparib",97% (active)
same,viability,"[11]; at 0.00488 µM, OCI-C5x cells, with rucaparib 10 µM, 100% = cells with rucaparib alone",128% (inactive)
same,viability,"[11]; at 0.00488 µM, OCI-C5x cells, without rucaparib",120% (inactive)
same,viability,"[11]; at 0.00488 µM, OCI-P5x cells, with rucaparib 20 µM, 100% = cells with rucaparib alone",101% (inactive)
same,viability,"[11]; at 0.00488 µM, OCI-P5x cells, without rucaparib",92.4% (active)
same,viability,"[11]; at 0.0195 µM, OCI-C5x cells, with rucaparib 10 µM, 100% = cells with rucaparib alone",114% (inactive)
same,viability,"[11]; at 0.0195 µM, OCI-C5x cells, without rucaparib",123% (inactive)
same,viability,"[11]; at 0.0195 µM, OCI-P5x cells, with rucaparib 20 µM, 100% = cells with rucaparib alone",96.5% (active)
same,viability,"[11]; at 0.0195 µM, OCI-P5x cells, without rucaparib",87.9% (active)
same,viability,"[11]; at 0.0781 µM, OCI-C5x cells, with rucaparib 10 µM, 100% = cells with rucaparib alone",118% (inactive)
same,viability,"[11]; at 0.0781 µM, OCI-C5x cells, without rucaparib",119% (inactive)
same,viability,"[11]; at 0.0781 µM, OCI-P5x cells, with rucaparib 20 µM, 100% = cells with rucaparib alone",104% (inactive)
same,viability,"[11]; at 0.0781 µM, OCI-P5x cells, without rucaparib",96% (active)
same,viability,"[11]; at 0.313 µM, OCI-C5x cells, with rucaparib 10 µM, 100% = cells with rucaparib alone",118% (inactive)
same,viability,"[11]; at 0.313 µM, OCI-C5x cells, without rucaparib",123% (inactive)
same,viability,"[11]; at 0.313 µM, OCI-P5x cells, with rucaparib 20 µM, 100% = cells with rucaparib alone",96.9% (active)
same,viability,"[11]; at 0.313 µM, OCI-P5x cells, without rucaparib",85.5% (active)
same,viability,"[11]; at 1.25 µM, OCI-C5x cells, with rucaparib 10 µM, 100% = cells with rucaparib alone",123% (inactive)
same,viability,"[11]; at 1.25 µM, OCI-C5x cells, without rucaparib",117% (inactive)
same,viability,"[11]; at 1.25 µM, OCI-P5x cells, with rucaparib 20 µM, 100% = cells with rucaparib alone",94.6% (active)
same,viability,"[11]; at 1.25 µM, OCI-P5x cells, without rucaparib",75.5% (active)
same,viability,"[11]; at 5 µM, OCI-C5x cells, with rucaparib 10 µM, 100% = cells with rucaparib alone",105% (inactive)
same,viability,"[11]; at 5 µM, OCI-C5x cells, without rucaparib",115% (inactive)
same,viability,"[11]; at 5 µM, OCI-P5x cells, with rucaparib 20 µM, 100% = cells with rucaparib alone",86.1% (active)
same,viability,"[11]; at 5 µM, OCI-P5x cells, without rucaparib",66.2% (active)
same,inhibition,"[12]; at 0.5 µM, stronger effect = higher value",-24.7% (inactive) and -29.1% (inactive)
same,inhibition,"[12]; measured here: combination with BGB IC20, at 0.005 µM",-26.5% and -12.3%
same,inhibition,"[12]; measured here: combination with BGB IC40, at 0.005 µM",-9.06% and -12.6%
same,inhibition,"[12]; measured here: combination with BGB IC40, at 0.05 µM",-0.874% and -8.68%
same,inhibition,"[12]; measured here: combination with cisplatin, at 0.5 µM, stronger effect = higher value",-41.7% and -35.8%
same,inhibition,"[12]; measured here: combination with cisplatin, at 5 µM, stronger effect = higher value",-43.9% and -38.7%
same,inhibition,"[13]; BGB combo, at 5 µM",14.5% and 9.24%
same,inhibition,[13]; at 0.5 µM,9.6% (inactive) and 3.35% (inactive)
same,inhibition,"[13]; cisplatin combo, at 5 µM",34.3% and 41.4%
same,inhibition,"[13]; measured here: with BGB IC20 combination, at 0.5 µM",5.51% and -1.25%
same,inhibition,"[13]; measured here: with cisplatin IC20 combination, at 0.5 µM",12.4% and 7.9%
same,inhibition,"[13]; single agent, at 5 µM",33% and 44.4%
same,inhibition,"[14]; BGB IC20 combo, at 0.005 µM",-15.2% and -6.05%
same,inhibition,"[14]; BGB IC40 combo, at 0.005 µM",-0.22% and -27.2%
same,inhibition,"[14]; BGB IC40 combo, at 0.05 µM",-4.94% and -12.9%
same,inhibition,[14]; at 0.5 µM,-19.9% (inactive) and -38.5% (inactive)
same,inhibition,"[14]; cisplatin combo, at 0.05 µM",-4.94% and -17.3%
same,inhibition,"[14]; cisplatin combo, at 0.5 µM",-29% and -53.3%
same,inhibition,"[14]; cisplatin combo, at 5 µM",-23.6% and -39.9%
same,inhibition,"[14]; measured here: 5 uM single agent, at 5 µM",-15.8% and -10.7%
same,inhibition,[15]; at 0.5 µM,-1.59% (inactive) and -5.82% (inactive)
same,inhibition,"[15]; measured here: with BGB IC20, at 0.5 µM",-20% and -25.5%
same,inhibition,"[15]; measured here: with BGB IC20, at 5 µM",-17% and 2.87%
same,inhibition,"[15]; measured here: with cisplatin IC20, at 0.5 µM",8.83% and 6.96%
same,inhibition,"[15]; measured here: with cisplatin IC20, at 5 µM",18.3% and 28.5%
same,inhibition,"[15]; single agent, at 5 µM",9.91% and 21.3%
same,inhibition,[16]; at 0.5 µM,6.46% (inactive) and -12% (inactive)
same,inhibition,"[16]; measured here: BGB combination, at 0.5 µM",1.64% and -35.6%
same,inhibition,"[16]; measured here: BGB combination, at 5 µM",-1.2% and -15.8%
same,inhibition,"[16]; measured here: cisplatin combination, at 0.5 µM",-0.142% and -2.85%
same,inhibition,"[16]; measured here: cisplatin combination, at 5 µM",30.4% and 14.1%
same,inhibition,[17]; at 0.5 µM,-15.3% (inactive) and -32.2% (inactive)
same,inhibition,"[17]; cisplatin combination, at 0.5 µM",-11.1% and -29.9%
same,inhibition,"[17]; cisplatin combination, at 5 µM",-16.5% and -11.4%
same,inhibition,"[17]; measured here: BGB IC40 combination 0.05 uM, at 0.05 µM",-6.85% and 14.5%
same,inhibition,"[17]; single agent, at 5 µM",-19.8% and -50%
same,inhibition,[18]; at 0.5 µM,-14.1% (inactive) and 10.3% (inactive)
same,inhibition,"[18]; cisplatin combo, at 5 µM",0.788% and 11.5%
same,inhibition,"[18]; measured here: BGB IC40 combination, at 0.05 µM",-1.19% and -22.9%
same,inhibition,"[18]; measured here: combination with cisplatin, at 0.5 µM",-43.2% and 20.2%
same,inhibition,"[18]; single agent, at 5 µM",-22.3% and -45%
